# Results taken from PubChem BioAssay (EPA / NIEHS).
# Activity calls are given as the source filed them. How the source made its calls: active means hit-call score of the fitted dose curve at least 0.9, where 1 is the maximum; inactive means score below 0.9.
# What was measured:
# [1] = read-out: Interleukin-1 alpha (IL1a), IL1A (gene 3552); experiment: BSK_KF3CT_IL1a: BioMAP Diversity Plus: KF3CT Assay for Interleukin-1 alpha (IL1a) Biomarker Activity (AID 2283070); conditions: primary human keratinocytes with fibroblasts; actives raise or lower the signal
# In short: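 Human keratinocyte plus foreskin fibroblast primary co-culture, sampled 24 h after chemical dosing. IL-1a measured by ELISA; responses fitted bidirectionally against DMSO baseline (negative control), so gain or loss of signal both count.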
# [2] = read-out: TIMP metallopeptidase inhibitor 2 (TIMP2), TIMP2 (gene 7077); experiment: BSK_KF3CT_TIMP2: BioMAP Diversity Plus: KF3CT Assay for TIMP metallopeptidase inhibitor 2 (TIMP2) Biomarker Activity (AID 2283071); conditions: primary human keratinocytes with fibroblasts; actives raise or lower the signal
# In short: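 Human primary keratinocyte/foreskin fibroblast co-culture dosed with chemical and sampled at 24 h. TIMP-2 levels quantified by ELISA; bidirectional fitting against DMSO negative control as baseline.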
# [3] = read-out: Transforming growth factor beta 1 (TGFb1), TGFB1 (gene 7040); experiment: BSK_KF3CT_TGFb1: BioMAP Diversity Plus: KF3CT Assay for Transforming growth factor beta 1 (TGFb1) Biomarker Activity (AID 2283072); conditions: primary human keratinocytes with fibroblasts; actives raise or lower the signal
# In short: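 Human keratinocyte plus foreskin fibroblast primary co-culture, dosed with chemical for 24 h. TGF-b1 quantified by ELISA. Activity fitted bidirectionally against DMSO negative control as baseline.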
# [4] = read-out: C-C motif chemokine 2 (Homo sapiens) (UniProt P13500); experiment: BSK_KF3CT_MCP1: BioMAP Diversity Plus: KF3CT Assay for Monocyte Chemoattractant Protein 1 (MCP1/CCL2) Biomarker Activity (AID 2283073); conditions: primary human keratinocytes with fibroblasts; actives raise or lower the signal
# In short: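 Human keratinocyte–foreskin fibroblast co-culture; MCP-1 measured by ELISA 24 h after dosing. Bidirectional fit vs DMSO; cytotoxicity tracked by SRB total protein in parallel cultures.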
# [5] = read-out: Matrix Metallopeptidase 9 (MMP9), MMP9 (gene 4318); experiment: BSK_KF3CT_MMP9: BioMAP Diversity Plus: KF3CT Assay for Matrix Metallopeptidase 9 (MMP9) Biomarker Activity (AID 2283074); conditions: primary human keratinocytes with fibroblasts; actives raise or lower the signal
# In short: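 Keratinocyte plus foreskin fibroblast human primary skin co-culture was dosed with chemical and MMP-9 was quantified by ELISA 24 h later. Bidirectional curve fitting used DMSO as negative control and activity baseline.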
# [6] = read-out: urokinase plasminogen activator (uPA), PLAU (gene 5328); experiment: BSK_KF3CT_uPA: BioMAP Diversity Plus: KF3CT Assay for urokinase plasminogen activator (uPA) Biomarker Activity (AID 2283075); conditions: primary human keratinocytes with fibroblasts; actives raise or lower the signal
# In short: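 Human keratinocyte plus foreskin fibroblast primary co-culture exposed to chemical for 24 h. uPA levels were quantified by ELISA, and activity was fitted bidirectionally against a DMSO negative-control baseline.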
# [7] = read-out: CD40, CD40 (gene 958); experiment: BSK_LPS_CD40: BioMAP Diversity Plus: LPS Assay for CD40 Biomarker Activity (AID 2283076); conditions: primary human HUVEC with PBMC; actives raise or lower the signal
# In short: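 HUVEC plus PBMC co-culture stimulated with LPS; CD40 quantified by ELISA 24 h after compound dosing. Fitting was bidirectional relative to DMSO. SRB staining of parallel cultures flagged overt cytotoxicity.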
# [8] = read-out: E-selectin (Homo sapiens) (UniProt P16581); experiment: BSK_LPS_Eselectin: BioMAP Diversity Plus: LPS Assay for Eselectin Biomarker Activity (AID 2283077); conditions: primary human HUVEC with PBMC; actives raise or lower the signal
# In short: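 Human umbilical vein endothelial cells co-cultured with PBMC under LPS stimulation; cell-surface E-selectin measured by ELISA 24 h after dosing. Change in either direction versus DMSO, with SRB total-protein staining in parallel cultures for cytotoxicity.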
# [9] = read-out: Interleukin-8 (IL8), CXCL8 (gene 3576); experiment: BSK_LPS_IL8: BioMAP Diversity Plus: LPS Assay for Interleukin-8 (IL8) Biomarker Activity (AID 2283078); conditions: primary human HUVEC with PBMC; actives raise or lower the signal
# In short: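 Human umbilical vein endothelial cells co-cultured with PBMC, LPS-stimulated, exposed to compound for 24 h. IL-8 quantified by ELISA; fitted in both directions against DMSO, with SRB total-protein staining of parallel cultures for cytotoxicity.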
# [10] = BSK_LPS_SRB: Viability Assessment in the BioMAP Diversity Plus: LPS Assay (AID 2283079); conditions: primary human HUVEC with PBMC;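 further: total protein by sulforhodamine B absorbance as a cytotoxicity measure; measured one day after compound addition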
# In short: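 Co-culture of human umbilical vein endothelial cells and PBMC, read 24 h after dosing. Total protein by 0.1% SRB staining after 10% TCA fixation, absorbance at 560 nm; bidirectional fit against DMSO.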
# [11] = read-out: Interleukin-1 alpha (IL1a), IL1A (gene 3552); experiment: BSK_LPS_IL1a: BioMAP Diversity Plus: LPS Assay for Interleukin-1 alpha (IL1a) Biomarker Activity (AID 2283080); conditions: primary human HUVEC with PBMC; actives raise or lower the signal
# In short: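 Human umbilical vein endothelial cells co-cultured with PBMC and stimulated with LPS; IL-1a measured by ELISA 24 h after dosing. Bidirectional fitting against DMSO; cytotoxicity checked by SRB staining in parallel cultures.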
# [12] = read-out: Monocyte Chemoattractant Protein-1 (MCP1), CCL2 (gene 6347); experiment: BSK_LPS_MCP1: BioMAP Diversity Plus: LPS Assay for Monocyte Chemoattractant Protein-1 (MCP1) Biomarker Activity (AID 2283081); conditions: primary human HUVEC with PBMC; actives raise or lower the signal
# In short: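 Human umbilical vein endothelial cells co-cultured with PBMC, LPS-stimulated; secreted MCP-1 measured by ELISA 24 h after compound addition. Bidirectional curve fitting against DMSO baseline; SRB total-protein staining in parallel cultures for cytotoxicity.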
# [13] = BSK_LPS_PGE2: BioMAP Diversity Plus: LPS Assay for Prostaglandin E2 (PGE2) Biomarker Activity (AID 2283082); conditions: primary human HUVEC with PBMC; actives raise or lower the signal
# In short: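 HUVEC plus PBMC co-culture stimulated with LPS; secreted PGE2 quantified by ELISA 24 h after chemical dosing. Activity fitted bidirectionally against DMSO as negative control and baseline; parallel SRB total-protein staining served as cytotoxicity check.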
# [14] = read-out: Macrophage colony-stimulating factor (MCSF), CSF1 (gene 1435); experiment: BSK_LPS_MCSF: BioMAP Diversity Plus: LPS Assay for Macrophage colony-stimulating factor (MCSF) Biomarker Activity (AID 2283083); conditions: primary human HUVEC with PBMC; actives raise or lower the signal
# In short: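 HUVEC–PBMC co-culture, M-CSF measured by ELISA 24 h after chemical dosing. Fitted in both directions relative to DMSO as negative control; overt cytotoxicity assessed by SRB total-protein staining in parallel cultures.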
# [15] = read-out: Tumor necrosis factor (Homo sapiens) (UniProt P01375); experiment: BSK_LPS_TNFa: BioMAP Diversity Plus: LPS Assay for Tumour Necrosis Factor alpha (TNFa) Biomarker Activity (AID 2283085); conditions: primary human HUVEC with PBMC; actives raise or lower the signal
# In short: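 Human umbilical vein endothelial cells co-cultured with PBMC were exposed to test chemical and TNFa measured by ELISA 24 h after dosing. Bidirectional curve fitting was done relative to DMSO as negative control and baseline.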
# [16] = read-out: Vascular cell adhesion molecule 1 (VCAM1), VCAM1 (gene 7412); experiment: BSK_LPS_VCAM1: BioMAP Diversity Plus: LPS Assay for Vascular cell adhesion molecule 1 (VCAM1) Biomarker Activity (AID 2283086); conditions: primary human HUVEC with PBMC; actives raise or lower the signal
# In short: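 Human umbilical vein endothelial cells co-cultured with peripheral blood mononuclear cells under LPS stimulation were exposed to test chemical for 24 h. VCAM-1 levels were then measured by ELISA, with bidirectional curve fitting relative to DMSO as negative control and baseline.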
# [17] = read-out: CD38, CD38 (gene 952); experiment: BSK_SAg_CD38: BioMAP Diversity Plus: SAg Assay for CD38 Biomarker Activity (AID 2283087); conditions: primary human HUVEC with PBMC; actives raise or lower the signal
# In short: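 Fluorescence ELISA of cell-surface CD38 served as the read-out, with either increase or decrease fitted against DMSO controls. Cells were a human umbilical vein endothelium plus PBMC co-culture under SEB/TSST-1 stimulation, measured 24 h after dosing.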
# [18] = read-out: CD40, CD40 (gene 958); experiment: BSK_SAg_CD40: BioMAP Diversity Plus: SAg Assay for CD40 Biomarker Activity (AID 2283088); conditions: primary human HUVEC with PBMC; actives raise or lower the signal
# In short: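 HUVEC plus PBMC co-culture, superantigen-activated, with CD40 read by ELISA 24 h after dosing. Curves fitted in both directions against DMSO. Overt cytotoxicity checked by parallel SRB total-protein staining.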
# [19] = read-out: CD69, CD69 (gene 969); experiment: BSK_SAg_CD69: BioMAP Diversity Plus: SAg Assay for CD69 Biomarker Activity (AID 2283089); conditions: primary human HUVEC with PBMC; actives raise or lower the signal
# In short: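 ELISA, fluorescence read-out: CD69 on human umbilical vein endothelial cell + PBMC co-culture, 24 h post-dosing. Gain or loss of signal fitted bidirectionally against DMSO baseline.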
# [20] = read-out: Tissue Factor, F3 (gene 2152); experiment: BSK_LPS_TissueFactor: BioMAP Diversity Plus: LPS Assay for Tissue Factor Biomarker Activity (AID 2283084); conditions: primary human HUVEC with PBMC; actives raise or lower the signal
# In short: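 Human umbilical vein endothelial cells co-cultured with PBMC were dosed with compound. Cell-surface CD142 was measured by ELISA 24 h later. Activity was fitted bidirectionally against DMSO, with SRB total-protein staining in parallel cultures for cytotoxicity.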
# E-selectin (Homo sapiens), sequence (P16581 whole entry, looked up): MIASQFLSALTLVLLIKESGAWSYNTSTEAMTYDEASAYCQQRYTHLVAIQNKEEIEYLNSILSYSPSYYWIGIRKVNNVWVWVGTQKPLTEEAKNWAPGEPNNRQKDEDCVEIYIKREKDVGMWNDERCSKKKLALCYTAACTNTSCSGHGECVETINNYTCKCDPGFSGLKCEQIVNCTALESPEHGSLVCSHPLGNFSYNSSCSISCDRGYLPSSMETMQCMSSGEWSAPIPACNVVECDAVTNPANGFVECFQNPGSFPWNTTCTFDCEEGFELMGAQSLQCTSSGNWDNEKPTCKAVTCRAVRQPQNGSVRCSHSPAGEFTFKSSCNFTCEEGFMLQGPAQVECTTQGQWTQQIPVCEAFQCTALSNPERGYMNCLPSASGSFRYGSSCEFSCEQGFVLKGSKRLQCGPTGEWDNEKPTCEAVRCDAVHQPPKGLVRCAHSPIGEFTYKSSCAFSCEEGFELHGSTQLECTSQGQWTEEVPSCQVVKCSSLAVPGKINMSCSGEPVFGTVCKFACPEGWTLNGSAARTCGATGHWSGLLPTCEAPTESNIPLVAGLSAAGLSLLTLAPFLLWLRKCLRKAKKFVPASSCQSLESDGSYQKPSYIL
# Tumor necrosis factor (Homo sapiens), sequence (P01375 whole entry, looked up): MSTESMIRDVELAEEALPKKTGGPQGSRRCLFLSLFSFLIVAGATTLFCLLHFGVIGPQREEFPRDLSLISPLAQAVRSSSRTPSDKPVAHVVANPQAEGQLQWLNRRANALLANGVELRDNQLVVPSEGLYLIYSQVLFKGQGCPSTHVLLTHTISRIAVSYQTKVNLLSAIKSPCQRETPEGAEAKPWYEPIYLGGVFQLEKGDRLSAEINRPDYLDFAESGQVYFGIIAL
smiles,measurement,setting,value
Cn1c(=O)c2[nH]cnc2n(C)c1=O,outcome,[1],inactive
same,outcome,[2],inactive
same,outcome,[3],inactive
same,outcome,[4],inactive
same,outcome,[5],inactive
same,outcome,[6],inactive
same,outcome,[7],inactive
same,outcome,[8],inactive
same,outcome,[9],inactive
same,outcome,[10],inactive
same,outcome,[11],inactive
same,outcome,[12],inactive
same,outcome,[13],inactive
same,outcome,[14],inactive
same,outcome,[15],inactive
same,outcome,[16],inactive
same,outcome,[17],inactive
same,outcome,[18],inactive
same,outcome,[19],inactive
Nc1ccn([C@@H]2O[C@H](CO)[C@@H](O)[C@@H]2O)c(=O)n1,outcome,[1],inactive
same,outcome,[2],inactive
same,outcome,[3],inactive
same,outcome,[4],inactive
same,outcome,[5],inactive
same,outcome,[6],inactive
same,outcome,[7],inactive
same,outcome,[8],inactive
same,outcome,[10],inactive
same,outcome,[11],inactive
same,outcome,[12],inactive
same,outcome,[13],inactive
same,outcome,[14],inactive
same,outcome,[20],inactive
same,outcome,[15],inactive
same,outcome,[16],inactive
same,outcome,[17],inactive
same,outcome,[18],inactive
same,outcome,[19],inactive
NC(=O)NN=Cc1ccc([N+](=O)[O-])o1,outcome,[1],inactive
same,outcome,[2],inactive
same,outcome,[3],inactive
same,outcome,[4],inactive
same,outcome,[5],inactive
same,outcome,[6],inactive
same,outcome,[7],inactive
same,outcome,[8],inactive
same,outcome,[10],inactive
same,outcome,[11],inactive
same,outcome,[12],inactive
same,outcome,[13],inactive
same,outcome,[14],inactive
same,outcome,[20],inactive
same,outcome,[15],inactive
same,AC50,[16],12.4 µM (active)
same,outcome,[17],inactive
same,outcome,[18],inactive
same,outcome,[19],inactive
